# The list is not random: actives were taken first. Their share in the collection is about 3.5%.
# Pf apPOL block – Pf-apPOL inhibitors, biochemical, fluorescence. Plasmodium falciparum apicoplast DNA polymerase (apPOL). Recombinant Pf-apPOL, molecular beacon fluorescence, 1.5 h. inhibition, % at 10 µM. hit rate 0.25% among 210,000. AID 1794808, 2022
# mHTT CaM bind – mutant huntingtin-calmodulin interaction inhibitors – biochemical, AlphaScreen, primary screen; hit rate 3.6% among 190,000; inhibition, % at 15 µM; AlphaScreen His-mHTT/GST-CaM binding, luminescence; AID 1671202, 2021; P42858;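 also: 0% = both proteins with DMSO and 100% = one protein alone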
# Active calls of the source: *; . = no result shown; ! = a repeat was not active. Rule as the data show it: active = inhibition above about 50%; inactive = the rest.
SMILES,Pf apPOL block,mHTT CaM bind
O=C(Cn1[nH]c2c(cnc3ccc(Cl)cc32)c1=O)Nc1ccc(F)cc1F,-3,66*
COc1ccc(/C=C2/N=C(c3ccccc3C)OC2=O)c(OC)c1,2,6
CC1CCC2(CC1)SCC(=O)N2c1ccc(Br)cc1 (stereo not drawn),13,2
Cc1ccc(C(=O)N2CCc3c(c(C(=O)NCc4ccccc4)nn3C)C2)cc1,-2,75*
CC(=O)NC(c1ccccc1Cl)c1ccc2cccnc2c1O (stereo not drawn),-6,100*
COc1cccc2cc(C(=O)Nc3cc(C)ccn3)c(=O)oc12,-3,0
COc1ccc(C(=O)N2CCC(N3CCCCCC3)CC2)cc1,-4,-2
Cc1nc2nc(S(=O)(=O)NCCC(C)C)nn2c(C)c1C,1,4
Cc1ccc(-c2cc(C(=O)N3CCCCC3C(=O)NC3CC3)no2)cc1C (stereo not drawn),-2,4
N#Cc1ccccc1NC(=O)CSc1nnc(SCC(=O)Nc2ccccc2C#N)s1,0,.
O=C1NC(c2ccccc2)=NC1=Cc1ccccc1,3,.
Cc1ccc(OCCOCCN2CCOCC2)c(Br)c1,5,2
CCOc1ccc(CN2CCc3nc(Nc4ccc5c(c4)OCO5)ncc3C2)cc1OCC,-2,3
Cc1ccc(CNC(=O)c2ccc(Cl)cc2Cl)cc1,65*,-7
O=C(CCc1ccccc1)NC(c1cccs1)c1ccc2cccnc2c1O (stereo not drawn),-4,19
CS(=O)(=O)N(CC(=O)Nc1ccccc1)c1cc(C(F)(F)F)ccc1Cl,-2,6
COc1ccc(O)c(C(=O)C=Cc2ccc3c(c2)OCCO3)c1,6,61*
O=C(c1n[nH]c2c1CCCC2)N1CCCC2(C1)Nc1ccccc1NC2=NC1CCCC1 (stereo not drawn),-2,92*
Cc1nc2c(C(=O)NCCc3ccc(Cl)cc3)c[nH]n2c(=O)c1Cc1ccccc1F,-3,74*
CCN(CC)c1ccc(/C=C2/C(=O)N(c3ccc(C)c(C)c3)N=C2C)cc1,-1,86*
N#Cc1ccc(C(=O)N2CCN(c3ncnc4c3CCC4)CC2)cc1,-2,-10
COc1ccc(OC)c(NC(=O)C2c3ccccc3C(=O)N3CCc4ccccc4C23)c1 (stereo not drawn),-7,16
Cc1ccc(NC(=O)Cn2nc(N3CCCC3)c3ccccc3c2=O)c(F)c1,-2,-3
COc1ccc(C(=O)NC(c2ccccc2)c2ccccc2)cc1OC,-6,-3
COc1ccc(C=C2Oc3cc(OC(C)=O)ccc3C2=O)cc1OC,-1,-2
SMILES,Pf apPOL block,mHTT CaM bind
CCC(C)NC(=O)c1cnn2c(C)c(Cc3ccc(Cl)cc3)c(C)nc12 (stereo not drawn),5,26
COc1cc(/C=C/c2nc3ccccc3c(=O)n2CCO)ccc1O,-10,7
Cc1ccc(C(=O)Sc2n[nH]c(=O)[nH]c2=O)cc1,12,98*
CCN(CC)Cc1cccc(C(=O)N(CC)CC)c1,2,-1
COc1ccccc1N1CCN(C/C=C/c2ccc(N(C)C)cc2)CC1,-9,62*
Cc1ccc(N2C(=O)CSC2c2ccc(OC(F)F)cc2)cc1 (stereo not drawn),-3,-6
N#CCCc1cccc(NC(=O)c2cc3n(n2)C(C(F)(F)F)CC(c2ccc(Cl)cc2)N3)c1 (stereo not drawn),0,74*
Cc1nc(-c2cccs2)c(CCC(=O)N2CCN(c3ccccn3)CC2)s1,7,10
CC1C(=O)N2CCCc3cc(NC(=O)COc4ccc5ccccc5c4)cc1c32 (stereo not drawn),-12,52*
O=c1oc2ccc(Cl)cc2n1CNc1ccccc1,-20,6
Nc1ncnc(Nc2ccccc2N=Cc2ccccc2O)c1[N+](=O)[O-],1,16
CCOc1ccccc1NC(=O)c1c[nH]c(=O)n(-c2ccc(F)cc2)c1=O,-13,72*
CN(Cc1ccoc1)C(=O)Nc1ccc(F)cc1,-1,0
COc1cc2c(cc1OC)CN(Cc1ccc(OCc3ccccc3)c(OC)c1)CC2,0,100*
Cc1nc(-c2cn(C(C)C)c3ncccc23)sc1C(=O)Nc1ccc(F)cc1,-8,100*
Oc1c(C(Nc2ccc(F)cc2)c2ccncc2)ccc2cccnc12 (stereo not drawn),-3,100*
CC(=O)N1CCc2[nH]c3ccc(C(=O)N4CCOCC4)cc3c2C1,-1,36
COc1ccccc1N1COc2ccc(F)cc2C1,5,47
N#Cc1cc(Sc2nc3ccccc3o2)c([N+](=O)[O-])cc1C#N,-2,2
CC(C)(C)N=C1Nc2ccccc2NC12CCCN(C(=O)c1ccc3nc[nH]c3c1)C2 (stereo not drawn),7,26
C=CCn1c(=O)c2cnc(-c3ccc(Cl)cc3)nc2n(CC)c1=O,-1,-6
C[C@@H](c1ccccc1)N1C[C@@H](COCc2ccccc2)Oc2cc(N3CC[C@H](O)C3)ccc2S1(=O)=O,-4,55*
COc1ccc2c(c1)C1(NC(=O)c3ccccc3N1)C(=O)N2 (stereo not drawn),-7,15
Cc1cccc2c3c([nH]c12)CCC(NC(=O)CC(C)C)C3 (stereo not drawn),-4,47
O=[N+]([O-])c1ccc2nc(SCc3ccccc3F)sc2c1,-2,12
SMILES,Pf apPOL block,mHTT CaM bind
CCN(CC)S(=O)(=O)c1ccc(C(=O)Nc2c3c(nn2-c2cccc(C)c2)CSC3)cc1,-4,2
CCc1nc(C2CCCN(C(=O)CCc3c[nH]c4ccccc34)C2)n[nH]1 (stereo not drawn),7,4
CS(=O)(=O)c1ccc2nc(NC(=O)/C=C/c3ccccc3Cl)sc2c1,-1,75*
O=C(CN(C1CCCCC1)S(=O)(=O)c1ccc(Br)cc1)NC1CC1,-7,1
O=C1OC(c2ccc(Cl)cc2)=C/C1=C\c1ccco1,-4,20
O=C(CSc1nc2ncccc2[nH]1)Nc1ccccc1,-9,2
CCOc1ccc(NC(=O)N2CCCC2c2ccc(C)cc2)cc1 (stereo not drawn),-1,0
O=C(CC(=O)c1ccccn1)c1ccccn1,-14,.
CCOC(=O)c1sc(NC=C2C(=O)OC3(CCCCC3)OC2=O)c(C(=O)OCC)c1C,-4,-2
COc1ccc(/C=c2\sc3n(c2=O)CN(c2cccc(C(C)=O)c2)CN=3)cc1,1,14
COc1ccc(C2=C(CN(C)C)C(c3ccccc3)c3ccccc3O2)cc1 (stereo not drawn),0,71*
Cc1ccc(-c2nn(C)c(=O)c3ccccc23)cc1S(=O)(=O)NCCCO,95*,0
O=C(c1ccccc1)N1CCc2sc(C(=O)N3CCCCCC3)cc2C1,-3,3
Cc1cccc(NC(=O)C2CCN(c3ncnc4c3nc3n4CCCCC3)CC2)c1C,-2,3
Cc1ccc(S(=O)(=O)NCCC2CCN(C(=O)c3ccccc3)CC2)c(C)c1,-1,53*
Brc1cccc(C2=Nn3c(nnc3-c3ccccn3)SC2)c1,.,54*
Cc1ccc2nc(-c3cc(N=Cc4cccc([N+](=O)[O-])c4O)ccc3O)[nH]c2c1,0,59*
O=C(CCS(=O)(=O)c1ccc(Cl)cc1)Nc1ccc(F)cc1F,-4,-33
CCn1nccc1C(=O)N1CCC(Nc2nccnc2OC)CC1,-3,-3
COC(=O)C(NC(=O)C12CC3CC(CC(Br)(C3)C1)C2)C(C)C (stereo not drawn),-6,-2
CCn1ccc(C(=O)N(C)C2CCN(c3nccnc3OC)C2)n1 (stereo not drawn),-1,2
